In PubChem BioAssay (Tox21) one finds Potency data, which are given here for 13 molecules.

Assay [1] can be described thus: Nuclear factor erythroid 2-related factor 2/antioxidant responsive element (Nrf2/ARE) small molecule agonists: qHTS cell viability counter screen in human keratinocytes (AID 1919968; active = well fitted curve in the direction sought with a large enough effect in the repeat runs; an effect the other way counts as inactive or inconclusive; also: nearly all actives have a fitted effect of over 55% in size; also: potency is read from the fitted curve at half-maximal effect). Summed up:
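Measured as CellTiter-Fluor fluorescence, this readout tracks cytotoxicity in the same wells as the ARE-luciferase screen. HaCaT reporter cells (1,500/well) received compounds after a 5 h pre-incubation and were exposed for 23 h.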
In general terms: Quantitative high-throughput screening tests each substance at several concentrations.

A short description of assay [2]: Nuclear factor erythroid 2-related factor 2/antioxidant responsive element (Nrf2/ARE) small molecule agonists: luciferase reporter gene qHTS assay in human keratinocytes (AID 1919969). Also: nearly all actives have a fitted effect of over 35% in size. Also: potency is read from the fitted curve at half-maximal effect. On the technique in general: Reporter assays use an easily measured gene product as a stand-in for the process of interest.
The target in assay [3] is Gonadotropin-releasing hormone receptor (Homo sapiens) (UniProt P30968). Kind of assay: Human gonadotropin-releasing hormone receptor (GnRHR) small molecule agonists, calcium flux assay in GnRHR-HEK293 cells (AID 1920063). Also: nearly all actives have a fitted effect of over 35% in size. Put shortly: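 Fluorescence kinetics (480 nm excitation, 540 nm emission; 3 min, 1 s steps) report calcium mobilisation in human GnRHR-HEK293 cells in agonist mode. Dye incubation: 1 h, 37 C.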

The target of assay [4] is KiSS-1 receptor (Homo sapiens) (UniProt Q969F8). The experiment in a line: Human kisspeptin (KISS1R) small molecule agonists, calcium flux assay in KISS1R-HEK293 cells (AID 1920064; active = well fitted curve in the direction sought with a large enough effect in the repeat runs; an effect the other way counts as inactive or inconclusive). Summed up:
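Measures KISS1R agonism through calcium-sensitive dye fluorescence in stably transfected HEK293 cells, read for 3 min after pin-tool compound delivery; 15-point titrations in triplicate.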
Background: A change in cytosolic calcium serves as a functional read-out for many receptors and channels.

Assay [5] in a line: G protein-coupled receptor (GPCR) small molecule agonists, calcium flux assay: HEK293 wild type cell line counter screen (AID 1920065). Put shortly:
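Readout: fluorescence at 480 nm excitation/540 nm emission, sampled at 1 s intervals for 3 min. Cells had been cultured 18 h, then dye-loaded 1 h at 37 C before compound or ATP addition.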

Assay [6] is described as follows: p53 small molecule agonists, cell-based qHTS assay with rat liver microsomes: qHTS cell viability counter screen (AID 1963580). Also: nearly all actives have a fitted effect of over 45% in size. Summed up: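 p53RE-bla HCT-116 cells (4,000/well) rested 5 h at 37 C, then given Tox21 compounds in DMSO with rat liver microsomes (0.5 mg/mL final) plus NADPH (0.5 mg/mL final) for 16 h at 37 C. Viability read by CellTiter-Glo luminescence after 30 min at room temperature.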

Assay [7] can be described thus: p53 small molecule agonists, cell-based qHTS assay: qHTS cell viability counter screen (AID 1963581). Also: nearly all actives have a fitted effect of over 45% in size. Put shortly:
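In the same plates used for the p53 bla reporter, HCT-116 cells given compounds for 16 h at 37 C received CellTiter-Glo; luminescence was recorded 30 min later at room temperature.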

Assay [8] can be described thus: p53 small molecule agonists, cell-based qHTS assay (AID 1963582; active = well fitted activation curve with a large enough effect in the signal ratio in the repeat runs, not every such curve was filed as active; the % refers to the signal ratio). Put shortly: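 Compounds are pin-transferred in DMSO onto p53RE-bla cells and incubated 16 h at 37 C. The B/G FRET beta-lactamase substrate is then applied for 2 h at RT and fluorescence recorded.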
The target of assay [9] is 5-hydroxytryptamine receptor 2A (Homo sapiens) (UniProt P28223). The experiment in a line: 5-hydroxytryptamine receptor 2A (HTR2A) small molecule antagonists, cell-based qHTS assay (AID 1963586). Also: nearly all actives have a fitted effect of over 45% in size. Put shortly: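 Antagonist-mode intracellular calcium assay: DOI (4 nM) added after 5 min compound pre-incubation at room temperature to dye-loaded HTR2A-CHO cells. Fluorescence followed for 3 min, sampled every second.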

For assay [10] the target is unchanged. The experiment in a line: 5-hydroxytryptamine receptor 2A (HTR2A) small molecule agonists, cell-based qHTS assay (AID 1963587). Also: nearly all actives have a fitted effect of over 30% in size. Put shortly: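 HTR2A-CHO cells, plated 18 h at 37 C/5% CO2, dye-loaded 1 h at 37 C; compounds in DMSO added by pin tool (agonist mode). Intracellular calcium flux read as kinetic fluorescence on FDSS over 2 min at 1 s intervals.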

The target in assay [11] is Muscarinic acetylcholine receptor M1 (Homo sapiens) (UniProt P11229). The experiment in a line: Cholinergic receptor muscarinic 1 (CHRM1) small molecule antagonists, cell-based qHTS assay (AID 1963588). Also: nearly all actives have a fitted effect of over 40% in size. Put shortly:
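CHRM1-CHO calcium-flux assay, antagonist mode. Cells were seeded 18 h, dye-loaded 1 h at 37 C and given compound for 5 min at RT, then acetylcholine was added at 50nM. FDSS fluorescence was read 3 min; 15 concentrations, three runs.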

Assay [12] has the same target. Kind of assay: Cholinergic receptor muscarinic 1 (CHRM1) small molecule agonists, cell-based qHTS assay (AID 1963589). Also: nearly all actives have a fitted effect of over 35% in size. Summed up: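 Each compound was tested at 15 concentrations across three independent runs on dye-loaded CHO cells stably expressing human CHRM1, reading intracellular calcium fluorescence kinetically at 1 sec intervals.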
Assay [13] in a line: cAMP Responsive Elements (CRE) small molecule agonists, cell-based qHTS assay (AID 1963590). Summed up: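 Cell line: CRE-bla HEK 293T; medium DMEM/10% dialyzed FBS/0.1 mM NEAA/1 mM pyruvate/25 mM HEPES; 3 h compound exposure; beta-lactamase FRET readout after 2 h substrate loading at RT.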
A short description of assay [14]: cAMP Responsive Elements (CRE) small molecule antagonists, cell-based qHTS assay (AID 1963591; active = well fitted inhibition curve with a large enough effect in the signal ratio in the repeat runs, not every such curve was filed as active; the % refers to the signal ratio). Summed up: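 Inhibition of NKH477-driven (0.25 uM final) CRE-beta-lactamase signal in HEK293T cells, 3 h compound exposure at 37 °C, detected by FRET substrate fluorescence.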
In assay [15] the target is Beta-2 adrenergic receptor (Homo sapiens) (UniProt P07550). Kind of assay: Adrenergic beta2 receptor (ADRB2) small molecule antagonists, cell-based qHTS assay (AID 1963592). Also: nearly all actives have a fitted effect of over 50% in size. Also: potency is read from the fitted curve at half-maximal effect. Put shortly:
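Cells (CHO, stable ADRB2 overexpression) incubated 18-20hr at 37C; compounds added from DMSO; agonist mix (1nM isoproterenol, 100uM IBMX, 25uM Ro-20-1724) added; 0.5hr RT; d2-cAMP and anti-cAMP-cryptate added; 1hr RT; 665/615 nm read.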

Assay [16] shares this target. Kind of assay: Adrenergic beta2 receptor (ADRB2) small molecule agonists, cell-based qHTS assay (AID 1963593).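 Also: CHO cells stably overexpressing human ADRB2.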 Put shortly:
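CHO cells stably over-expressing ADRB2 were plated overnight at 37C, then dosed with compounds plus a stimulation mix containing 100uM IBMX and 25uM Ro-20-1724 for 0.5hr at room temperature. cAMP was measured by HTRF competition, 1hr.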

Assay [17] deals with D(2) dopamine receptor (Homo sapiens) (UniProt P14416). Kind of assay: Dopamine D2 receptor (DRD2) small molecule agonists, cell-based qHTS assay (AID 1963594). Also: nearly all actives have a fitted effect of over 35% in size. Put shortly:
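HEK293 cells stably expressing DRD2 were cultured 24 h at 37 C, then given Ro20-1724 (0.1 mM final) and compounds for 10 min at room temperature. NKH477 (200nM) was then added for 30 min. cAMP was read by HTRF.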

Assay [18] has the same target. Kind of assay: Dopamine D2 receptor (DRD2) small molecule antagonists, cell-based qHTS assay (AID 1963595; active = well fitted inhibition curve with a large enough effect in the signal ratio in the repeat runs, with a control signal flat; the % refers to the signal ratio). Summed up:
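HEK293 cells stably expressing DRD2 were preincubated with 0.1 mM Ro20-1724, then with compound for 10 min at room temperature. Cells were stimulated with 200 nM NKH477 plus 12 nM quinpirole for 30 min, and cAMP was read by HTRF.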

Assay [19] in a line: p53 small molecule agonists, cell-based qHTS assay with human liver microsomes: qHTS cell viability counter screen (AID 1963579). Also: nearly all actives have a fitted effect of over 45% in size. Summed up:
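Metabolic activation used human liver microsomes and NADPH, both 0.5 mg/mL final, over 16 hours at 37 C on p53RE-bla cells (4,000/well). Cytotoxicity measured by CellTiter-Glo luminescence, 30 min at room temperature.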

Each structure is given as a SMILES string. A number with no mark means an inactive call. Inconclusive results are not listed. Active and inactive are the calls of the source. Unless noted, calls follow the shape of the full dose curve.

Chain of Muscarinic acetylcholine receptor M1 (Homo sapiens) (P11229 whole entry, looked up): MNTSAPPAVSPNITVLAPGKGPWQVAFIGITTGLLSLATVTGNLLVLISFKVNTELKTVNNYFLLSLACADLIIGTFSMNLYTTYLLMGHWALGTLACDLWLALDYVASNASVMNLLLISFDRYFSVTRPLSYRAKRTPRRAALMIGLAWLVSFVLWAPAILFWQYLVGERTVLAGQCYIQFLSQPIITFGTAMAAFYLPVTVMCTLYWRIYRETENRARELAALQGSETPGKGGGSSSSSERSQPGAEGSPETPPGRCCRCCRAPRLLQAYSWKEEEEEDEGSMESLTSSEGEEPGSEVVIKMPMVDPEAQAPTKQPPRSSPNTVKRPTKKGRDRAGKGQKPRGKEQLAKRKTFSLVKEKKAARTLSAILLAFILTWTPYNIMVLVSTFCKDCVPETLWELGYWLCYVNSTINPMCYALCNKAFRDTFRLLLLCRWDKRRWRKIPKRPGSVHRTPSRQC
Chain of KiSS-1 receptor (Homo sapiens) (Q969F8 whole entry, looked up): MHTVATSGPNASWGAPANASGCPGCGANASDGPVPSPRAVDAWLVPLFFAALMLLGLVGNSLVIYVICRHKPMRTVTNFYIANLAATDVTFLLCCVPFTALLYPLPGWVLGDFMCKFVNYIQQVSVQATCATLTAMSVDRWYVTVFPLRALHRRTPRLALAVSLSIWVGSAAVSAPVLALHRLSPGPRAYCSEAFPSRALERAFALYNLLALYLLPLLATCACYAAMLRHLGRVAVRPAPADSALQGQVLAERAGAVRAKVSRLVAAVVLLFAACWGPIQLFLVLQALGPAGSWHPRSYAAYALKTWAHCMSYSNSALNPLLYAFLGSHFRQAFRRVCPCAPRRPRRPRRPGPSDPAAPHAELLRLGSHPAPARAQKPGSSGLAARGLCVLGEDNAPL
Chain of D(2) dopamine receptor (Homo sapiens) (P14416 whole entry, looked up): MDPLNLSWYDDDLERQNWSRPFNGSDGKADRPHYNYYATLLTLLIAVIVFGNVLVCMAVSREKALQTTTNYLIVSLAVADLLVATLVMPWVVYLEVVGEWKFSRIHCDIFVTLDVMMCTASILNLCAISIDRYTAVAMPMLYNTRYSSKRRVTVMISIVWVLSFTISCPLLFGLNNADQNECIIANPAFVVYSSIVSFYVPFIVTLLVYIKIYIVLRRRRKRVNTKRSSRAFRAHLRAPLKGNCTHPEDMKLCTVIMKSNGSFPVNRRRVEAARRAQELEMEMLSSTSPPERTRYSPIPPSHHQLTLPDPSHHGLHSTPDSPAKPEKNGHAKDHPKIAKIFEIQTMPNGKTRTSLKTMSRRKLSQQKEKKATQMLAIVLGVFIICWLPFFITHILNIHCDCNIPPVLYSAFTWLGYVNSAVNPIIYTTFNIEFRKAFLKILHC
Chain of 5-hydroxytryptamine receptor 2A (Homo sapiens) (P28223 whole entry, looked up): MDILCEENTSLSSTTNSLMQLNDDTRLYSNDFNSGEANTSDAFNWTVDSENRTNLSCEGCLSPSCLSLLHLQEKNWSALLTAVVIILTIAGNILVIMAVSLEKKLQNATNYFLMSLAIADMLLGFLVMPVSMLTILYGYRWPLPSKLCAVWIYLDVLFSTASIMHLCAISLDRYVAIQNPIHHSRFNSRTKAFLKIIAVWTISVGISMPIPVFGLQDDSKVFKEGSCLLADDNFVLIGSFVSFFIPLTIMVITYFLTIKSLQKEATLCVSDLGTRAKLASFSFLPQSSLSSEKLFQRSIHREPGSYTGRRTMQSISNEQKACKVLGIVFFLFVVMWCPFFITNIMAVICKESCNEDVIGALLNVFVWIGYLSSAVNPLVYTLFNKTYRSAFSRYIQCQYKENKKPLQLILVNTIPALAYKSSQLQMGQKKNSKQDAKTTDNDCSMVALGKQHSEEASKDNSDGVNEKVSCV
Chain of Beta-2 adrenergic receptor (Homo sapiens) (P07550 whole entry, looked up): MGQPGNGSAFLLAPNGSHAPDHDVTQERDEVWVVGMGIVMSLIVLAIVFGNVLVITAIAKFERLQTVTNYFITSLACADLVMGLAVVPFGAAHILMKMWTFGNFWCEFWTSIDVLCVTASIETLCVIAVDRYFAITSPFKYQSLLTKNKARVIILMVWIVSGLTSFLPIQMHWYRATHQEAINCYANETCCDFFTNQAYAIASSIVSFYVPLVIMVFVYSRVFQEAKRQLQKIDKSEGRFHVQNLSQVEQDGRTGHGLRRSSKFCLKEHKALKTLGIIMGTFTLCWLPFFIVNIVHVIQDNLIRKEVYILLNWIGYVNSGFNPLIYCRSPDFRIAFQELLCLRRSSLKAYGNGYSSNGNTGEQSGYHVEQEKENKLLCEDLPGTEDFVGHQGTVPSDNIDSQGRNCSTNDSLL
Chain of Gonadotropin-releasing hormone receptor (Homo sapiens) (P30968 whole entry, looked up): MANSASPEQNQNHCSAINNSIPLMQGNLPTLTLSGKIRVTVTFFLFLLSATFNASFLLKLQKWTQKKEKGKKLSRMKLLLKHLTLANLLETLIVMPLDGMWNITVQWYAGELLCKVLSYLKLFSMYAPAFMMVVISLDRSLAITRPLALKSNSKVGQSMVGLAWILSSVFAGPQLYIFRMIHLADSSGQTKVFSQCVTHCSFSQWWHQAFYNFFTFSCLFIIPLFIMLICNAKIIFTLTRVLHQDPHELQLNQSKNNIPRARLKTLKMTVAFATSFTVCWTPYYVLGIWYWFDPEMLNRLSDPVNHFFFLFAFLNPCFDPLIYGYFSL

Take `O=C(O)[C@H](O)c1ccccc1`: the Potency entry in assay [1], in assay [2], in assay [3], in assay [4], in [5] and in [6] was “inactive” throughout. Further, the Potency entry in [7], in [8], in assay [9], in assay [10], in [11] and in assay [12] was “inactive” each time. For the same molecule, the Potency entry in assay [13], in [14], in assay [15], in assay [16], in assay [17] and in assay [18] was “inactive” each time.

In the case of `Nc1nc(-c2ccccc2)cs1`, the Potency result in [1], in assay [2], in [3], in assay [4], in assay [5] and in [6] was “inactive” each time. In addition, the Potency result in assay [7], in assay [10], in assay [11], in assay [12], in assay [13] and in [14] was “inactive” in each case. Also, the Potency result in [15], in assay [17] and in [18] was “inactive” throughout.

With `CC(C)OC(=O)c1ccccc1C(=O)OC(C)C`, the Potency entry in assay [1], in [2], in assay [3], in assay [4], in [5] and in assay [6] was “inactive” in each case. Moreover, the Potency result in [7], in [10], in assay [11], in [12], in assay [13] and in [14] was “inactive” throughout. Besides, the Potency result in assay [15], in [17] and in [18] was “inactive” each time.

For the molecule `Clc1ccc(C(Cn2ccnc2)OCc2ccsc2Cl)c(Cl)c1` (centres undefined), the Potency in assay [1] was 8.41 µM (active); in assay [2], 10.6 µM (active); in assay [15] it was 29.8 µM (active). The Potency entry in assay [3], in [4], in [5], in assay [6], in assay [7] and in assay [10] was “inactive” in each case. The Potency entry in assay [12], in [13], in [17] and in assay [18] was “inactive” throughout.

For `CCCCOC(=O)CCC(C)=O`, the Potency result in assay [1], in assay [2], in assay [3], in assay [4], in assay [5] and in assay [6] was “inactive” throughout. Besides, the Potency result in assay [7], in assay [9], in assay [10], in assay [12], in assay [13] and in assay [14] was “inactive” in each case. Moreover, the Potency result in [15] and in assay [18] was “inactive” in each case.

Turning to `O=C(c1ccccc1)C1CCC1`, the Potency entry in assay [1], in assay [2], in assay [3], in [4], in [5] and in assay [6] was “inactive” in each case. Also, the Potency result in assay [7], in [9], in assay [10], in assay [11], in assay [12] and in assay [13] was “inactive” throughout. Also, the Potency entry in assay [14], in assay [15], in assay [16] and in assay [18] was “inactive” in each case.

On to `O=C(O)CCSSCCC(=O)O`, for which the Potency result in assay [1], in [2], in assay [3], in [4], in assay [5] and in assay [6] was “inactive” in each case. In addition, the Potency entry in assay [7], in [9], in assay [10], in assay [11], in [12] and in assay [13] was “inactive” throughout. Further, the Potency entry in assay [14], in assay [15], in assay [16], in assay [17] and in assay [18] was “inactive” each time.

For `CC(=O)C(=O)CC(C)C`, the Potency entry in [1], in assay [2], in assay [3], in assay [4], in assay [5] and in assay [6] was “inactive” throughout. In addition, the Potency result in assay [7], in assay [9], in [11], in assay [13], in assay [14] and in assay [16] was “inactive” throughout. The Potency entry in assay [17] and in assay [18] was “inactive” throughout.

Consider `CCOc1ccc(C(=O)OCCN(CC)CC)cc1`, for which the Potency result in assay [1], in [2], in assay [3], in assay [4], in assay [5] and in [19] was “inactive” in each case. In addition, the Potency entry in assay [7], in assay [9], in assay [11], in assay [12], in [13] and in assay [14] was “inactive” in each case. Further, the Potency entry in assay [15], in assay [16], in [17] and in assay [18] was “inactive” throughout.

For the molecule `FC(F)(Cl)C(F)(Cl)Cl`, the Potency result in assay [1], in assay [2], in [3], in assay [4], in [5] and in assay [19] was “inactive” in each case. The Potency result in assay [9], in assay [10], in assay [12], in assay [13], in assay [14] and in [15] was “inactive” throughout. In addition, the Potency result in [17] was “inactive”.

Turning to `O=C(NN1CCCC1)NS(=O)(=O)c1ccc(Cl)cc1`, the Potency result in assay [1], in assay [2], in assay [3], in assay [4], in assay [5] and in assay [6] was “inactive” each time. In addition, the Potency result in [7], in [9], in assay [10], in assay [11], in [12] and in [13] was “inactive” in each case. Further, the Potency entry in assay [14], in assay [15], in assay [16] and in [17] was “inactive” throughout.

Take `CCOc1ccc(OCC)c(Cl)c1`: the Potency entry in assay [1], in assay [2], in assay [3], in [4], in assay [5] and in assay [6] was “inactive” in each case. The Potency entry in assay [7], in assay [9], in assay [10], in assay [11], in assay [12] and in [13] was “inactive” throughout. Further, the Potency entry in assay [14], in [15], in assay [16], in [17] and in [18] was “inactive” in each case.

With `Cc1nc2ccc(CN(C)c3ccc(C(=O)N[C@@H](CCC(=O)O)C(=O)O)s3)cc2c(=O)[nH]1`, the Potency entry in assay [1], in [2], in assay [3], in [4], in assay [5] and in assay [6] was “inactive” throughout. Further, the Potency entry in assay [7], in assay [9], in assay [10], in assay [11], in assay [12] and in [13] was “inactive” throughout. Moreover, the Potency result in [14], in assay [15] and in [17] was “inactive” each time.
